The results in this text go back to the supplement of paper PMC7858590.

Values joined by “and” are separate entries in the source; they are usually repeats but may differ in a detail not shown here. Equal entries are not always repeated.

This test relates to human monocyte-derived macrophages (polarized). Put plainly: cell shape (eccentricity) Z-score vs DMSO control; higher = more elongated, M2-like morphology. To be noted: 5 µM, 24 h, cytokines present during treatment. On the procedure:
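Primary-screen hits were rescreened on polarized hMDMs with the differentiating cytokines (IL-4 + IL-13 or IFNg + TNFa) kept in the medium during treatment with compound at 5 uM for 24 h. The eccentricity Z-score vs DMSO wells is averaged over experiments.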

[1] abbreviates: macrophage state: M1-polarized (IFNg + TNFa).
[2] abbreviates: macrophage state: M2-polarized (IL-4 + IL-13).

For the molecule `Oc1cccc(O)c1`, under setting [1], the “cell shape (Z-score)” value was -3.74. Regarding `CCC[C@H](N[C@@H](C)C(=O)N1[C@H](C(=O)O)C[C@@H]2CCCC[C@@H]21)C(=O)OCC`, under setting [1], the “cell shape (Z-score)” value is -1.48. Turning to `OCCN(CCO)c1nc(N2CCCCC2)c2nc(N(CCO)CCO)nc(N3CCCCC3)c2n1`, under setting [2], the “cell shape (Z-score)” value came out at 0.465. `CC(CCCCC(=O)Nc1ccc(C(F)(F)F)cc1)NCCc1cnc[nH]1` (centres undefined): under setting [2], the “cell shape (Z-score)” value was -6.34. `CNC(=O)c1ccccc1Sc1ccc2c(/C=C/c3ccccn3)n[nH]c2c1`: under setting [1], the “cell shape (Z-score)” value was 8.44 and 13.2. In the case of `Cc1oc(=O)oc1CN1CCN(c2cc3c(cc2F)c(=O)c(C(=O)O)c2n3C(C)S2)CC1` (centres undefined), under setting [2], the “cell shape (Z-score)” value is -6.14. `Cc1nn(C)c2nc(NNC(=O)Nc3cc(Cl)nc(Cl)c3)cc(C(C)C)c12`: the “cell shape (Z-score)” value under setting [1] came to 7.42.

As for `COC(=O)C(CCCN=C(N)N)NC(=O)CCCc1c(-c2ccccc2)[nH]c2c(F)cc(F)cc12` (centres undefined), under setting [1], the “cell shape (Z-score)” value stood at 0.683. For the molecule `CC[C@]1(O)C[C@@H]2CN(CCc3c([nH]c4ccccc34)[C@@](C(=O)OC)(c3cc4c(cc3OC)N(C)[C@H]3[C@@](O)(C(=O)OC)[C@H](OC(C)=O)[C@]5(CC)C=CCN6CC[C@]43[C@@H]65)C2)C1`, the “cell shape (Z-score)” value under setting [1] was determined as 6.51. Consider `C[C@H]1CN([C@@H](C)CO)C(=O)Cc2cc(NC(=O)CCC(F)(F)F)ccc2O[C@H]1CN(C)S(=O)(=O)c1ccc(Cl)cc1`, for which, under setting [2], the “cell shape (Z-score)” value was -11. Regarding `COc1ccc2c(c1OC)CN(C)CCc1cc3c(cc1C(=O)C2)OCO3`, the “cell shape (Z-score)” value under setting [1] was -5.59. As for `Cc1cc2nc3c(=O)[nH]c(=O)nc-3n(C)c2cc1C=O`, the “cell shape (Z-score)” value under setting [2] is 6.26. In the case of `CCOc1cc2ncc(C#N)c(Nc3ccc(OCc4ccccn4)c(Cl)c3)c2cc1NC(=O)/C=C/CN(C)C`, the “cell shape (Z-score)” value under setting [1] came out at 0.0624. `Cc1c(C(=O)Nc2ccc(N3C[C@@H](C)O[C@@H](C)C3)nc2)cccc1-c1ccc(OC(F)(F)F)cc1`: the “cell shape (Z-score)” value under setting [1] came out at 8.76. In the case of `CC(NCCC(c1ccccc1)c1ccccc1)c1ccccc1` (centres undefined), under setting [1], the “cell shape (Z-score)” value is -8.8.

Regarding `CC1(CCOC2OC(CO)C(O)C(O)C2O)CCC2C(=CCC3C(C)(C(=O)O)CCCC23C)C1` (centres undefined), the “cell shape (Z-score)” value under setting [1] is -2.26. For the molecule `CN(C)CC[C@H](CSc1ccccc1)Nc1ccc(S(=O)(=O)NC(=O)c2ccc(N3CCN(Cc4ccccc4-c4ccc(Cl)cc4)CC3)cc2)cc1[N+](=O)[O-]`, the “cell shape (Z-score)” value under setting [1] was 0.862. `CCCC(=O)Nc1ncnc2c1ncn2[C@@H]1O[C@@H]2COP(=O)(O)O[C@H]2[C@H]1OC(=O)CCC`: under setting [1], the “cell shape (Z-score)” value worked out at 0.117. Consider `O=C(OC1C=C(CO)C2C(OC3OC(CO)C(O)C(O)C3O)OC=CC12O)c1ccc(O)cc1` (centres undefined), for which the “cell shape (Z-score)” value under setting [1] was 3.32. In the case of `C[C@@H]1O[C@@H](Oc2cc(O)c3c(=O)c(O[C@@H]4O[C@@H](C)[C@H](O[C@@H]5O[C@@H](C)[C@H](O)[C@@H](O)[C@H]5O)[C@@H](O)[C@H]4O)c(-c4ccc(O)cc4)oc3c2)[C@H](O)[C@H](O)[C@H]1O`, under setting [1], the “cell shape (Z-score)” value came to 5.9. Consider `O=Nc1c(-c2c(O)[nH]c3cc(Br)ccc23)[nH]c2ccccc12`, for which the “cell shape (Z-score)” value under setting [1] was -13.2. The same measure, in the same setting: to `CC1CNCCN1S(=O)(=O)c1cccc2cnccc12` (centres undefined) belongs -1.72; to `O=c1cc(-c2ccc(O)cc2)oc2cc(O)ccc12`, 2.2; to `CN(C)C(=O)n1nnnc1Cc1ccc(-c2ccccc2)cc1`, 10.3.
